Here are results for 99 compounds from PubChem BioAssay AID1259309 (ICCB-Longwood Screening Facility, Harvard Medical School, 2017).

The structures appear in SMILES notation. “And” between values parts separate entries of the source, which are not always exact repeats. Equal values may be shown once. The whole screen tested about 330,000 compounds, of which about 1,800 (0.55%) were called active. Cut-off read from the data, not from the text of the source: active = growth inhibition above about 68%; inactive = the rest. The list comes from a sample in which actives are over-represented; it also holds similar structures and randomly drawn compounds.

The experiment is described as follows: growth inhibition of ugtP-null S. aureus, primary screen, RN4220 ugtP deletion, OD600 (AID 1259309).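 Note: plate controls were untreated wells for no effect and antibiotic for full effect.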 Particulars: 16 h, active compounds read high.
Regarding `Cc1ccc2nc(NN=Cc3ccccc3C#N)nc(-c3ccccc3)c2c1`, the growth inhibition is 11.2% (inactive). With `N#CC(=NNc1cc(Cl)cc(Cl)c1)c1nnc2n1CCCCC2` the figure was -12% (inactive); with `CC(C)CC(=O)NC(=S)Nc1ccc(F)cc1F`, 86.4% (active).

Consider `Cn1ccc(=Nc2ccc(NC(=O)c3ccc(N=c4ccn(C)c5ccc([N+](=O)[O-])cc45)cc3)cc2)cc1`, for which the growth inhibition is 99.6% (active). As for `COc1cccc(C=NNc2ncnc3c2ncn3Cc2ccccc2)c1O`, the figure is 2.15% (inactive); as for `O=C(Nc1nnc(-c2ccco2)o1)c1ccc(S(=O)(=O)N2CCOCC2)cc1`, 11.9% (inactive); as for `Nc1nonc1C(=O)NN=Cc1ccc([N+](=O)[O-])o1`, 70.5% (inactive). With `ON=C1CC2(CC(=NO)C1=NO)OCCO2`, the growth inhibition was -5.45% (inactive). Regarding `N#CC1=C(SCc2ccc(C#N)cc2)N=C(N)C(c2nc(-c3ccccc3)cs2)C12CCCCC2` (centres undefined), the growth inhibition was 92.2% (active). With `CC1=NOC(=O)C1=Cc1ccc(-c2ccc(Cl)c(C(=O)O)c2)o1` the figure was 2.05% (inactive); with `COc1ccc(CS(=O)/C(Cl)=C(/Cl)C(=O)Nc2ccc(OC)nc2)cc1` (centres undefined), 15.9% (inactive); with `O=C(O)CC1(CC(=O)Nc2cccc(C(F)(F)F)c2)CCCC1`, -0.923% (inactive). As for `COC(=O)c1ccc(SCc2ccccc2)nc1`, the figure is 3.84% (inactive). With `Cc1ccc(C)c(NC(=O)c2cc(-c3cc(C)cc(C)c3O)n[nH]2)c1` the figure was 99.5% (active); with `CCOC1OC(C(=O)N2CCOCC2)=CC(c2ccc3c(c2)OCO3)C1CCCO` (centres undefined), 2.32% (inactive); with `COC(=O)c1cc(OC)ccc1-c1ccc(OC)cc1`, 24.4% (inactive). Consider `COc1ccc(-c2cnnc(NN=Cc3ccc(OC)c(OC)c3)n2)cc1`, for which the growth inhibition is -0.988% (inactive). As for `CCCc1cc(-c2nc(-c3ccc(C)cc3)cs2)ccn1`, the figure is 16.9% (inactive); as for `COc1ccc(C(=O)/C=C/c2cccnc2)c(OC)c1`, 5.58% (inactive); as for `CNC(=S)NN=Cc1c(C(=O)OC)cnn1-c1ccc(F)cc1F`, 2.84% (inactive). As for `Cn1cncc1C#Cc1c(-c2ccsc2)sc2ccccc12`, the figure is 89% (active). As for `CCOc1cc(C=NNC(=O)c2nnn(-c3nonc3N)c2C)ccc1OCc1cccc(F)c1`, the figure is -21.1% (inactive); as for `Cc1nnsc1C(=O)NN=Cc1ccccc1Cl`, 0.586% (inactive); as for `Cc1ccc(C(=O)NNC(=O)C(C)Oc2ccc3ccccc3c2)o1` (centres undefined), 8% (inactive). Consider `Cc1[nH]n(-c2cccc(Cl)c2)c(=O)c1-c1ccc(Cl)cc1`, for which the growth inhibition is 87.7% (active).

On to `CCCCCn1c(=O)c(C(=O)NCc2ccccn2)c(O)c2ccccc21`, for which the growth inhibition was 10.1% (inactive). Turning to `N#Cc1ccc(CSc2ncccn2)cc1`, the growth inhibition was 7.1% (inactive). With `O=C(NN=Cc1ccncc1)c1cccc(NC(=O)c2ccc(Cl)cc2)c1` the figure was -6.73% (inactive). As for `Cn1c2ccccc2c2nnc(NN=Cc3ccc(O)cc3)nc21`, the figure is 3.8% (inactive). With `O=C(Nc1ccccc1)Oc1cccc2cccnc12` the figure was 99.7% (active); with `CCCCN1C(=N)N(C(C)CN2CCCC2CN2C(N)=NCC2Cc2ccccc2)CC1C(C)CC` (centres undefined), 2.45% (inactive); with `Cc1nc2c(-c3ccccc3)c(C)[nH]n2c(=O)c1Cl`, 3.35% (inactive).

Regarding `OCc1ccc(OCCCOc2cccc3cccnc23)cc1`, the growth inhibition was -3.52% (inactive). For the compound `Cc1nc2c(cnn2-c2ccccc2)c(=O)n1N=Cc1ccccc1`, the growth inhibition is 6.82% (inactive). With `O=[N+]([O-])c1cccc(C=NNc2nc(NCc3ccccc3)nc(N3CCOCC3)n2)c1O` the figure was 1.29% (inactive); with `Oc1ccccc1C=NNc1cccc2cccnc12`, 83% (active). As for `OCc1nc(CO)n(Cc2ccccc2)n1`, the growth inhibition was 13.4% (inactive). With `CC(=NNc1nc(-c2ccc(Cl)cc2)cs1)c1cccs1` the figure was -2.32% (inactive); with `Cc1ccc(CON=CCc2snc(Sc3ncc(C(F)(F)F)cc3Cl)c2C#N)cc1`, 28% (inactive). With `COc1ccccc1NC(=O)c1ccc2nc(N3C(=O)CCC3=O)sc2c1` the figure was -9.64% (inactive); with `O=C(NC(=S)Nc1cccc2c(O)cccc12)c1cccc(Br)c1`, 99.6% (active). Consider `O=C(O)CS/C(=C\c1ccc(F)cc1)c1nc2ccccc2s1`, for which the growth inhibition is -0.309% (inactive). With `O=C(CNC(=O)c1ccc(-c2ccccc2)cc1)OCc1ccc(Cl)cc1` the figure was 19.4% (inactive); with `COc1ccc(Cl)cc1C(=O)NNC(=S)NC(=O)/C=C/c1ccco1`, -0.168% (inactive); with `NC(=O)C(=Cc1ccccc1)NC(=O)C=Cc1ccccc1`, -1.58% (inactive). Regarding `CSCc1cc(N2CCOCC2)nc(SCc2ccc(Cl)cc2Cl)n1`, the growth inhibition is 93.1% (active).

With `CCOC(=O)C1=C(c2ccc(OC)cc2)C(=O)c2ccccc2C1=O`, the growth inhibition is 98.1% (active). As for `CC(=NNC(=O)c1ccc(F)cc1)c1ccccn1`, the figure is -8.87% (inactive); as for `CC(=NNC(=O)c1ccco1)c1ccc(NC(=O)C(F)(F)F)cc1`, 0.661% (inactive); as for `CCC1CCCCN1C(=O)NC(CCSC)C(=O)OC` (centres undefined), 7.53% (inactive). As for `CCCCCCCCCCCCN1CC(=CC(=O)OCC)c2cc(C(F)(F)F)ccc2S1(=O)=O`, the figure is 2.79% (inactive); as for `O=C(Nc1ccc2ccccc2c1)/C(=C/c1cccc(Br)c1)NC(=O)c1ccco1`, -9.2% (inactive); as for `CCC(C)N1CCC2(CC1)N=c1c(c3c4c5c(C)c(O)c3c(O)c1=NC(=O)C(C)=CC=CC(C)C(O)C(C)C(O)C(C)C(OC(C)=O)C(C)C(OC)C=CO[C@@](C)(O5)C4=O)N2` (some centres undefined), 99.6% (active).

In the case of `OCCNc1nc(Nc2ccc(Cl)c(Cl)c2)nc2ccccc12`, the growth inhibition was -40.3% (inactive). As for `COc1ccc(C=NNC(=O)c2cccc3ccccc23)c(OC)c1OC`, the figure is 7.75% (inactive).

As for `Cc1ccc(-c2nc(C#N)c(NCCCn3ccnc3)o2)cc1`, the growth inhibition is -7.44% (inactive). As for `CC(C)C(=O)NC(=S)Nc1ccccc1F`, the figure is 14.2% (inactive). Take `O=C(/C=C/c1ccco1)NC(=S)N1CCCCC1`: the growth inhibition is 7.55% (inactive). As for `COc1cccc(C=NNc2cc(-n3nc(C)cc3-c3ccccc3)ncn2)c1O`, the figure is 101% (active); as for `Cc1ccc(OCC(=O)NCCCNC(=O)c2ccco2)cc1C`, -2.8% (inactive); as for `CCC1=C2CCC3C(=O)N(C)C(=O)C3C2[C@@]2(Cc3ccccc3)C(=NCCOC)OC(=O)N2C1=O` (some centres undefined), -1.76% (inactive). With `Cc1ccc(C(=O)NCCN2C3=NCC(Cc4ccc(O)cc4)N3CC2Cc2ccc(O)cc2)cc1Br` (centres undefined) the figure was -5.82% (inactive). As for `O=[N+]([O-])c1c(NCCO)cc(Sc2nc3ccccc3s2)c2nonc12`, the figure is 99.9% (active).

For the compound `COc1ccc(NC(=O)ON=Cc2ccc(Br)cc2)cc1`, the growth inhibition is 4.87% (inactive). As to `CC(C)NC(=O)N(C)CC1Oc2ccc(NC(=O)Nc3ccc(C(F)(F)F)cc3)cc2CC(=O)N(C(C)CO)CC1C` (centres undefined), the growth inhibition was -1.09% (inactive). As for `O=C(Nc1nnc(-c2ccc(Cl)cc2)o1)c1ccccc1Br`, the figure is 97.7% (active); as for `COc1ccc(C(C)=NNC(=O)c2cccc(S(=O)(=O)N3CCCC3)c2)c(O)c1`, 4.49% (inactive); as for `CC(=NOC(=O)c1ccc(F)cc1)c1sc(-c2ccccc2)nc1C`, -1.32% (inactive). Take `Cc1nonc1NC(=O)CSc1nc2ccccc2cc1C#N`: the growth inhibition was -7.53% (inactive). With `COc1ccc2c(c1)SC(C)CC2=O` (centres undefined) the figure was -4.08% (inactive); with `O=c1c2ccccc2nc(/C=C/c2ccco2)n1-c1ccccc1O`, 92% (active). As to `CC1COc2ccccc2N1C(=O)c1ccc(F)cc1` (centres undefined), the growth inhibition was -0.431% (inactive).

`O=C(O)CCC(=NNC(=O)c1cn(-c2ccccc2)nc1-c1ccccc1)C(=O)O`: the growth inhibition was 0.633% (inactive). As to `Cc1cc(C(=O)NNC(=S)Nc2ccccc2C)cs1`, the growth inhibition was -0.4% (inactive). With `COc1ccc(C2=NN(c3nc4ccccc4s3)C(=O)C2)cc1` the figure was 99% (active).

For `O=c1c2nnn(-c3ccccc3)c2ncn1CC=Cc1ccccc1`, the growth inhibition was 12.1% (inactive). With `O=C(Oc1ccc(C=NNc2ccccc2)cc1)c1ccccc1` the figure was -8.03% (inactive). With `COc1ccc(CN(Cc2ccc(OC)cc2)C(=O)c2cccs2)cc1` the figure was 43.4% (inactive); with `Cc1cccc(NC(=S)NN=C(c2ccccc2)C(C)C)c1`, 36.3% (inactive); with `Cc1cc(C)c(C#N)c(SCC(=O)Nc2ccccc2)n1`, -0.258% (inactive). As for `CCCCNC(=S)N(C)N=Cc1c(F)c(F)c(F)c(F)c1F`, the figure is 4.66% (inactive); as for `CCc1ccc(C=Nn2c(C)cc(C)c(C#N)c2=O)cc1`, 11.9% (inactive); as for `Cc1ccc(-c2csc(-c3c[nH]c4ccccc34)n2)cc1`, 89.5% (active). Turning to `Cc1ccsc1C(=O)OCC(=O)c1cc(C)n(CC2CCCO2)c1C` (centres undefined), the growth inhibition is 0.578% (inactive). As for `Cc1cc(C)n(C(=O)C(C#N)=NNc2cc(Cl)cc(Cl)c2)n1`, the figure is 99.7% (active).

On to `CCCn1c(=O)c(C(=O)Nc2cc(C)ccn2)c(O)c2ccccc21`, for which the growth inhibition is 11.7% (inactive). Regarding `COc1cc(NC(=O)c2ccccc2NS(=O)(=O)c2ccc(Cl)s2)cc(OC)c1`, the growth inhibition was 88% (active). With `COc1ccc(Cl)cc1NC(=O)CN(C)C(=O)CNC(=O)C12CC3CC(CC(C3)C1)C2` the figure was -1.84% (inactive); with `CCOC(=O)CN1C(=O)NC(c2ccco2)C(C(C)=O)=C1C` (centres undefined), -0.836% (inactive); with `CCc1ccc(NC(=O)c2ccc(Cn3cc([N+](=O)[O-])cn3)cc2)cc1`, 5.62% (inactive). With `CC1CN(C(C)CO)C(=O)Cc2cc(NC(=O)CCC(F)(F)F)ccc2OC1CN(C)S(=O)(=O)c1ccc(Cl)cc1` (centres undefined) the figure was 4.94% (inactive); with `CC[C@@]12C(=O)N(c3ccccc3)C(=O)N1C(c1cccc(C)c1)C1C(=O)N(Cc3ccccc3)C(=O)C12` (some centres undefined), 3.88% (inactive); with `Cc1nnc(SCc2cc(=O)[nH]c(N3CCN(Cc4ccccc4)CC3)n2)s1`, 0.849% (inactive). With `CSc1sccc1C=NNC(=O)c1ccncc1` the figure was -0.193% (inactive); with `COc1ccc(-c2nnc(NC(=O)CS(=O)(=O)c3ccc(Cl)cc3)o2)c(OC)c1`, 46.4% (inactive); with `CCOC(=O)COc1c(C=NO)cc(Cl)cc1OC`, 1.74% (inactive). On to `O=C(NC1CC(=NO)c2cc3c(cc21)OCO3)C(F)(F)F` (centres undefined), for which the growth inhibition was 3.72% (inactive). As for `CN1CCN(c2nc(Nc3ccc(O)cc3)nc3ccccc23)CC1`, the figure is -7.09% (inactive); as for `Cc1c(CCOC(=O)CC23CC4CC(CC(C)(C4)C2)C3)sc[n+]1Cc1ccc([N+](=O)[O-])cc1`, 101% (active) and 100% (active).
